Test results reported in PubChem BioAssay (Tox21).
Records with an inconclusive call do not appear. Unmarked numbers belong to inactive results. Activity calls are given as the source filed them. Unless noted, calls come from the whole dose curve; as a rule, active = well fitted cell-killing curve with a large enough effect in the repeat runs; inconclusive = weak or mixed curves, or effect the other way; inactive = no such curve, though single readings can be large or run the other way.

System: not listed separately
Test: qHTS assay to identify small molecule agonists of the estrogen receptor alpha (ER-alpha) signaling pathway in the presence of an antagonist - cell viability counter screen (AID 1259386);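 note: cells exposed to compounds for 22 h at 37 °C before the viability read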
Conditions: VM7Luc4E2 viability, CellTiter-Fluor fluorescence, 22 h; series mostly up to 92.4 µM; activity change, negative = cytotoxicity: at the top concentration
Summary of the method: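 Cells are starved of estrogens for 5 days in charcoal-stripped serum, seeded for 24hr and co-treated with ICI-182,780 (10.0nM final) and test compounds. After 22hr at 37C, viability is read as CellTiter-Fluor fluorescence.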
% is set by controls: 0 for no effect and ±100 for the full control effect; potency is the fitted concentration of half-maximal effect.
Note: nearly all actives have a fitted effect of over 30% in size.

| Compound | activity change, negative = cytotoxicity | Potency |
| --- | --- | --- |
| C(=C\c1ccccc1)/c1ccccc1 | 6.02% |  |
| CC(CCC(=O)O)C(=O)O (stereo not given) | 3.37% |  |
| O=C(CCCN1CC=C(n2c(=O)[nH]c3ccccc32)CC1)c1ccc(F)cc1 | -0.614% [at 42.5 µM] |  |
| CCOC(C)=O | -2.04% |  |
| CCCCC(CC)CN (stereo not given) | 0.377% |  |
| O=C(Nc1cccc2c(=O)cc(-c3nn[nH]n3)oc12)c1ccc(OCCCCc2ccccc2)cc1 | -3.6% [at 42.5 µM] |  |
| CCCCCCCCN | -0.804% |  |
| CC(O)c1ccccc1 (stereo not given) | 3.99% |  |
| O=C(Cn1ccnc1[N+](=O)[O-])NCCO | 0.136% [at 42.5 µM] |  |
| Cc1ccccc1S | 2.41% [at 42.5 µM] |  |
| O=C1c2ccccc2C(=O)C1c1nc2ccccc2c(Br)c1O | -7.99% |  |
| COC(=O)CS | -1.3% |  |
| CC1(C)O[C@@H]2C[C@H]3[C@@H]4C[C@H](F)C5=CC(=O)C=C[C@]5(C)[C@H]4[C@@H](O)C[C@]3(C)[C@]2(C(=O)CO)O1 | -2.86% [at 42.5 µM] |  |
| CCC1NC(=O)c2cc(S(N)(=O)=O)c(Cl)cc2N1 (stereo not given) | 2.72% [at 42.5 µM] |  |
| CCCCCCCCCCC(=O)O | 6.21% |  |
| CCC(C)(C)OC | 0.0106% |  |
| C1COC1 | 0.195% |  |
| O=C1CCCCCCCCCCOCCCCO1 | 2.5% |  |
| COc1ccccc1N1CCN(CCCCNC(=O)c2ccc(-c3ccc(C(C)=O)cc3)cc2)CC1 | -15.5% [at 42.5 µM] |  |
| C=C/C(C)=C/C/C=C(\C)CCC=C(C)C | 0.0223% |  |

| Compound | activity change, negative = cytotoxicity | Potency |
| --- | --- | --- |
| O=C1c2ccccc2C(=O)c2c(O)c(O)cc(O)c21 |  | 30.6 µM (active) |
| O=C(O)C[C@H](NC(=O)OCc1ccccc1)C(=O)O | 1.82% |  |
| CC(=O)Oc1ccc([N+](=O)[O-])cc1CCl |  | 48.6 µM (active) |
| CCCCCC#CC(=O)OC | -1.55% |  |
| CC(C)C(O)(c1ccc(OC(F)(F)F)cc1)c1cncnc1 (stereo not given) | 0.531% |  |
| O=c1[nH]ncc2ccccc12 | 8.78% |  |
| C=Cc1ccc(S(=O)(=O)O)cc1 | -6.1% |  |
| Cc1cc(C)c(N)cc1C | 0.418% |  |
| CC1CC(OC(=O)C(O)c2ccccc2)CC(C)(C)N1C (stereo not given) | 2.33% [at 42.5 µM] |  |
| CC(C)=CCC1C(=O)N(c2ccccc2)N(c2ccccc2)C1=O | 0.947% [at 42.5 µM] |  |
| CCOC(=O)OC(C)OC(=O)[C@@H]1N2C(=O)[C@@H](NC(=O)[C@H](N)c3ccccc3)[C@H]2SC1(C)C (stereo not given in full) | -3% [at 42.5 µM] |  |
| OCCOCC#CCOCCO | 0.652% |  |
| c1csc(SSc2cccs2)c1 | -10.2% |  |
| C=C(C)C(=O)OCCCCCCCCCCCCC | -1.98% |  |
| Cc1cc(C)cc(N)c1 | 0.0333% |  |
| C[C@@H]1CN(CCCn2c3ccccc3c3ccccc32)C[C@H](C)N1 | 11.4% [at 42.5 µM] |  |
| NC(=O)c1ccncc1 | 0.949% |  |
| CCOC(=O)/C=C/C(=O)OCC | 3.9% |  |
| O=C(O)c1ccc(OCCCOc2ccc(C(=O)O)cc2)cc1 | 4.17% [at 42.5 µM] |  |
| CC(=O)N/N=C/c1ccc([N+](=O)[O-])o1 | -2.71% [at 42.5 µM] |  |

Target: Progesterone receptor (Homo sapiens) (UniProt P06401)
Sequence (P06401 whole entry, looked up): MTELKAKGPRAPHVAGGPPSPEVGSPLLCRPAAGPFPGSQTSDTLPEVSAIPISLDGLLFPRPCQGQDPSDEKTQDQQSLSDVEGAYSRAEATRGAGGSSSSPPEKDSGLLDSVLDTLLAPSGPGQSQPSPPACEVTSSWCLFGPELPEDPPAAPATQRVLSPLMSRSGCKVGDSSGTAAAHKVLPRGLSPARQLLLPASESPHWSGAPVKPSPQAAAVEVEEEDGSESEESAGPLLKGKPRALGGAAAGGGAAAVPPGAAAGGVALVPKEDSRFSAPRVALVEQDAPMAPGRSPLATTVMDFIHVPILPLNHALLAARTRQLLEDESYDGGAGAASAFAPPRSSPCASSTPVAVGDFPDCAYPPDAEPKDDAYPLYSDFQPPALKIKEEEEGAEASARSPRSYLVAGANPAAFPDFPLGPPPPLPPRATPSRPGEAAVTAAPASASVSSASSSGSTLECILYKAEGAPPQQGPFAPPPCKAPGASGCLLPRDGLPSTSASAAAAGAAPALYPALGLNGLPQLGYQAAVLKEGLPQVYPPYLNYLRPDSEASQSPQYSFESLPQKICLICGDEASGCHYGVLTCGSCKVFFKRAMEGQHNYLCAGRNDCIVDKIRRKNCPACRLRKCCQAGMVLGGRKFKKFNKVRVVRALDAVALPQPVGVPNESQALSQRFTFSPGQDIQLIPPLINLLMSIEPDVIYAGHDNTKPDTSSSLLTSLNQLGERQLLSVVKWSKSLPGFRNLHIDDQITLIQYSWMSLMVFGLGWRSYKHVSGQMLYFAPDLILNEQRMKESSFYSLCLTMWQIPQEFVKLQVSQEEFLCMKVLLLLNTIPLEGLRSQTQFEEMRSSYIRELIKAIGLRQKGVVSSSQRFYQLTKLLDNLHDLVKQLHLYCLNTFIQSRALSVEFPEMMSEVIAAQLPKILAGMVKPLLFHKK
Test: qHTS assay to identify small molecule agonists of the progesterone receptor (PR) signaling pathway (AID 1346784; calls by dose curve)
Conditions: PR-UAS-bla HEK293T, beta-lactamase FRET ratio, 16 h; series mostly up to 92.4 µM; activation: at the top concentration
Summary of the method: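 Fluorescence from LiveBLAzer B/G FRET substrate cleavage (2 hr, RT) reported PR activation in PR-UAS-bla HEK 293T cells treated 16 hr at 37C/5% CO2 with compounds; medium contained 2% charcoal-stripped FBS.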

| Compound | activation | Potency |
| --- | --- | --- |
| C(=C\c1ccccc1)/c1ccccc1 | 0.205% |  |
| CC(CCC(=O)O)C(=O)O (stereo not given) | 0.748% |  |
| O=C(CCCN1CC=C(n2c(=O)[nH]c3ccccc32)CC1)c1ccc(F)cc1 | -0.187% [at 42.5 µM] |  |
| CCOC(C)=O | 0.368% |  |
| CCCCC(CC)CN (stereo not given) | -0.189% |  |
| O=C(Nc1cccc2c(=O)cc(-c3nn[nH]n3)oc12)c1ccc(OCCCCc2ccccc2)cc1 | -0.408% [at 42.5 µM] |  |
| CCCCCCCCN | 0.465% |  |
| CC(O)c1ccccc1 (stereo not given) | 0.244% |  |
| O=C(Cn1ccnc1[N+](=O)[O-])NCCO | -0.988% [at 42.5 µM] |  |
| Cc1ccccc1S | 1.62% [at 42.5 µM] |  |
| O=C1c2ccccc2C(=O)C1c1nc2ccccc2c(Br)c1O | 0.0537% |  |
| COC(=O)CS | 0.562% |  |
| CC1(C)O[C@@H]2C[C@H]3[C@@H]4C[C@H](F)C5=CC(=O)C=C[C@]5(C)[C@H]4[C@@H](O)C[C@]3(C)[C@]2(C(=O)CO)O1 |  | 0.0119 µM (active) |
| CCC1NC(=O)c2cc(S(N)(=O)=O)c(Cl)cc2N1 (stereo not given) | 1.83% [at 42.5 µM] |  |
| CCCCCCCCCCC(=O)O | 4.75% |  |
| CCC(C)(C)OC | -1.21% |  |
| C1COC1 | -0.268% |  |
| O=C1CCCCCCCCCCOCCCCO1 | -0.0797% |  |
| COc1ccccc1N1CCN(CCCCNC(=O)c2ccc(-c3ccc(C(C)=O)cc3)cc2)CC1 | -0.942% [at 42.5 µM] |  |
| C=C/C(C)=C/C/C=C(\C)CCC=C(C)C | 2.73% |  |

| Compound | activation | Potency |
| --- | --- | --- |
| O=C1c2ccccc2C(=O)c2c(O)c(O)cc(O)c21 | 0.443% |  |
| O=C(O)C[C@H](NC(=O)OCc1ccccc1)C(=O)O | 0.0236% |  |
| CC(=O)Oc1ccc([N+](=O)[O-])cc1CCl | 0.371% |  |
| CCCCCC#CC(=O)OC | 0.2% |  |
| CC(C)C(O)(c1ccc(OC(F)(F)F)cc1)c1cncnc1 (stereo not given) | -7.54% |  |
| O=c1[nH]ncc2ccccc12 | 3.91% |  |
| C=Cc1ccc(S(=O)(=O)O)cc1 | 7.76% |  |
| Cc1cc(C)c(N)cc1C | 2.67% |  |
| CC1CC(OC(=O)C(O)c2ccccc2)CC(C)(C)N1C (stereo not given) | -3.18% [at 42.5 µM] |  |
| CC(C)=CCC1C(=O)N(c2ccccc2)N(c2ccccc2)C1=O | 0.505% [at 42.5 µM] |  |
| CCOC(=O)OC(C)OC(=O)[C@@H]1N2C(=O)[C@@H](NC(=O)[C@H](N)c3ccccc3)[C@H]2SC1(C)C (stereo not given in full) | 0.092% [at 42.5 µM] |  |
| OCCOCC#CCOCCO | 2.23% |  |
| c1csc(SSc2cccs2)c1 | -12.1% |  |
| C=C(C)C(=O)OCCCCCCCCCCCCC | -0.323% |  |
| Cc1cc(C)cc(N)c1 | 1.15% |  |
| C[C@@H]1CN(CCCn2c3ccccc3c3ccccc32)C[C@H](C)N1 | -10.2% [at 42.5 µM] |  |
| NC(=O)c1ccncc1 | -1.07% |  |
| CCOC(=O)/C=C/C(=O)OCC | 0.0079% |  |
| O=C(O)c1ccc(OCCCOc2ccc(C(=O)O)cc2)cc1 | 0.0295% [at 42.5 µM] |  |
| CC(=O)N/N=C/c1ccc([N+](=O)[O-])o1 | 9.89% [at 42.5 µM] |  |
